Reference: PubChem BioAssay AID720579 (National Center for Advancing Translational Sciences (NCATS), 2013)
Screen size: about 310,000 compounds; about 1,900 (0.61%) were called active. Roughly 8% stayed inconclusive and do not appear here. The sample as a whole holds a higher share of actives than the screen did. A number with no mark means an inactive call. Calls come from the whole dose curve; tested in A549 cells.

Assay: qHTS for Stage-Specific Inhibitors of Vaccinia Orthopoxvirus: mCherry Reporter Primary qHTS; note: nearly all actives have a fitted effect of over 35% in size
Conditions: Vaccinia virus mCherry reporter infection, fluorescence; series mostly up to 36.5 µM; activity change, negative = inhibition: at the top concentration
% is set by controls: 0 for no effect and ±100 for the full control effect; potency is the fitted concentration of half-maximal effect.

SMILES | activity change, negative = inhibition | outcome | Potency
COc1ccc(CS(=O)/C(Cl)=C(/Cl)C(=O)Nc2ccc(OC)nc2)cc1 (stereo not drawn) |  |  | 3.98 µM (active)
Cc1nn(-c2ccccc2)c(C)c1NC(=O)CCl |  |  | 10 µM (active)
CC(=O)N1CCc2c(sc(NC(=O)CCS(=O)(=O)c3ccccc3)c2C#N)C1 |  |  | 12.6 µM (active)
CCOC1=C2[C@@H](CN(S(=O)(=O)c3ccc(C)cc3)[C@H]2c2ccccc2F)[C@H]2C(=O)N(Cc3ccccc3)C(=O)[C@H]2C1 | 1.58% |  | 
CN(O)C(=S)c1ccccc1 |  |  | 14.1 µM (active)
C/C(=N\NC(=O)Cc1ccc(Br)cc1)c1cccnc1 |  | inactive | 
CCCc1ccc(-c2c(C)sc(NC(=O)c3ccnn3C)c2C#N)cc1 |  |  | 11.2 µM (active)
Cc1oc2c(c1C(=O)N1CCOCC1)C(=O)c1ccccc1C2=O |  |  | 11.2 µM (active)
O=C(Nc1ccc2c(c1)OCCO2)C(C1CC1)N1CCC(Cc2ccccc2)CC1 (stereo not drawn) | 44.7% |  | 
COc1ccc(CC(=O)NC(C)CCc2ccccc2)cc1 (stereo not drawn) | 2.27% |  | 
COc1ccc(/C=C/c2ccccn2)cc1OC | 21.9% |  | 
COc1ccc2[nH]c3c(c2c1)CCN[C@H]3C | -21% |  | 
OC[C@@H]1CN(Cc2cccs2)C[C@H](n2cnc3c(NC4CCCC4)ncnc32)O1 | 7.65% |  | 
O=C(COc1cc(Cl)c(Cl)cc1Cl)NCCc1ccccn1 | -7.58% |  | 
CCNC(=O)N1c2ccccc2Sc2ccccc21 | -3.31% |  | 
O=C(Nc1ccc(NC(=O)c2ccccc2F)cc1)c1ccccc1F | -15% |  | 
C=CCC[C@H](Cc1ccc(F)cc1)C(=O)OC[C@@H](Cc1c[nH]c2ccccc12)NC(=O)[C@H](CC=C)CC(=O)N[C@H](CO)Cc1ccccc1 | -11% |  | 
CC1(C(=O)O)CCN1C(=O)/C=C/c1ccccc1 (stereo not drawn) |  | inactive | 
CN(C(=N)N)c1ccc(/C=C2\C=Cc3ccccc32)cc1 | -25.5% |  | 
COc1ccc2c(c1O)-c1cccc3c1[C@@H](C2)N(C)CC3 | -17.5% |  | 
Cc1ccc(CNC(=O)CSC2=Nc3ccccc3C3=NC(C)C(=O)N23)cc1 (stereo not drawn) | -17.4% |  | 

SMILES | activity change, negative = inhibition | outcome | Potency
C=CC[C@@H](Cc1ccc(F)cc1)C(=O)OC[C@H]1CCCN1C(=O)[C@H](CC=C)CC(=O)N(CCO)Cc1ccccc1 |  | inactive | 
Cc1ccc2nc(-c3ccco3)c(Cc3cccc(Cl)c3)n2c1 |  |  | inactive
CCOC(=O)[C@]12CCCC=C1N(Cc1cccc3ccccc13)C(=O)[C@H](CC(=O)NCC13CC4CC(CC(C4)C1)C3)C2 | -0.908% |  | 
O=C(C1CC(=O)N(c2ccc(F)cc2)C1)N1CCN(c2ccccc2)CC1 (stereo not drawn) | 0.265% |  | 
COc1ccc(-c2ccc(C(=O)NCCN3CCOCC3)c3occc23)c(C)c1 | -6.53% |  | 
O=C(CO/N=C/c1ccccc1O)NNC(=O)c1ccccc1Cl | -20.3% |  | 
C/C(=N\NC(=O)c1ccoc1C)c1ccccc1O |  |  | 1.12 µM (active)
CCCCCCN1CCN(C2CN(Cc3cn(CCCCCC)nn3)S(=O)(=O)C2)CC1 (stereo not drawn) | -6.2% |  | 
COc1cc(Cl)c(C)cc1Nc1nnc(-n2nc(C)cc2C)c2ccccc12 | -2.28% |  | 
O=C(Nc1cccc(NC(=O)c2ccc(Br)cc2)c1)c1ccccc1 |  | inactive | 
O=C(CNC(=O)c1cccnc1)N/N=C/c1cccnc1 | -10.6% |  | 
COc1ccccc1Cc1c(-c2ccc(Cl)cc2)nc2c3ccccc3ccn12 | -7.18% |  | 
CCc1c(-c2ccc(F)cc2)ncn1Cc1cccc(-c2ccccc2)c1 |  | inactive | 
Cc1ccc(-c2ccnc(-n3ncc(C(=O)N(C)Cc4cccc5ncccc45)c3C3CC3)n2)o1 | -4.61% |  | 
CC(C)(C)CC(C)(C)NCC(O)COCCOc1ccc(Br)cc1 (stereo not drawn) |  |  | 12.6 µM (active)
CCCCN(C=O)c1c(CC)nc2c(OCCC3CCCCC3)cccn12 | -14.4% |  | 
CCCCC(=O)N(C)c1c(CC)nc2c(OCc3ccc(S(C)(=O)=O)cc3)cccn12 | -16% |  | 
COC(=O)c1ccc2nc(-c3ccccc3)c(Cc3ccc(OC)cc3C)n2c1 | -4.32% |  | 
CC(=O)N1Cc2cc(C(=O)NCc3cccc(F)c3)nc(-c3cccc(C4=CCCC4)c3)c2[C@H]1CCO | -22.7% |  | 
Cc1cccc(Nc2cc(C)nc(-n3nc(C)cc3C)n2)c1 | -3.8% [at 7.34 µM] |  | 
CCn1c(=O)c(=O)[nH]c2c(=O)oc3ccc(S(=O)(=O)Nc4ccc(OC)cc4)cc3c21 | -4.06% |  | 

SMILES | activity change, negative = inhibition | outcome | Potency
CCOC(=O)[C@]12CCCC=C1N(CCC1=CCCCC1)C(=O)[C@H](CC(=O)N1CCCCC1)C2 | -13.6% |  | 
CCCCCNC(=O)Cc1ccc(OC)cc1 | -17% |  | 
CC(=O)N1Cc2cc(C(=O)NCc3cccc(F)c3)nc(-c3cccc(C4=CCCCC4)c3)c2[C@H]1CCO | 19.3% |  | 
O=C(C1CC(=O)N(C2CCCCC2)C1)N1CCN(c2ccccc2)CC1 (stereo not drawn) | -0.781% |  | 
Cc1nn(-c2ccccc2)c(C)c1NC(=O)COC(=O)Cc1ccccc1 | -14.2% |  | 
Cc1ccsc1C(=O)N/N=C/c1ccc([N+](=O)[O-])cc1 | -19.9% |  | 
CCOC(=O)c1c(NC(=S)SC)sc(C(=O)N2CCc3ccccc3C2)c1C | -10.4% |  | 
CCOC(=O)c1ccccc1C(=O)N1CCOCCOCCOCC1 | -10.9% |  | 
CC1(C(=O)Nc2cccnc2)Cc2c(-c3ccccc3)ccnc2O1 (stereo not drawn) | 3.66% |  | 
Cc1ccc(NC(=O)c2cc(-c3ccccc3O)n[nH]2)cc1C |  | inactive | 
CCCCOCCCNC(=O)C[C@@H]1C[C@@]2(C(=O)OCC)CCCC=C2N(CCC2=CCCCC2)C1=O | -27.4% |  | 
O=C(C1CC(=O)N(C2CCCC2)C1)N1CCN(c2cccc(C(F)(F)F)c2)CC1 (stereo not drawn) |  |  | 10 µM (active)
CCOc1ccc(/C=N\NC(=O)c2c(C)nc3cc(C)ccn23)cc1 | -22.5% |  | 
C=CCC[C@H](Cc1ccc(F)cc1)C(=O)OC[C@@H](NC(=O)[C@@H](CC=C)CC(=O)N[C@H](CO)Cc1ccccc1)C(C)(C)C |  |  | 12.6 µM (active)
Cc1ccc(-c2nnc(SCc3ccccc3C)o2)cc1 | 2.67% |  | 
COc1cccc(CNCCc2c[nH]c3ccccc23)c1OCc1ccccc1F |  |  | 10 µM (active)
COCOc1cccc(CN2CCC(C)(Oc3ccc(SC)cc3)C2)c1 (stereo not drawn) | 22% |  | 
Nc1ncn(C2OC(CO)C(O)C2O)c(=O)n1 (stereo not drawn) |  |  | 10 µM (active)
CCN(CC)S(=O)(=O)c1cc(C(=O)Nc2cc(S(=O)(=O)N3CCOCC3)ccc2N2CCCC2)ccc1F |  | inactive | 
Cc1cccc(CNC(=O)c2cnn(-c3nccc(-c4ccccc4F)n3)c2C2CC2)n1 | -8.11% |  | 
Cc1sc(NC(=O)C2=COCCO2)c(C#N)c1C | -10.3% |  | 
